ATXN2 expr inh: Primary qHTS for Inhibitors of ATXN expression. HEK-293 ATXN2-luciferase reporter, luminescence, 24 h. Potency, µM (doses to about 57 µM), without a hit: top-dose activity change, negative = inhibition, actives largely listed as inhibitors. 0.72% of 360,000 active. AID 1745845, 2022; note: potency is the fitted concentration of half-maximal effect; % is set by controls: 0 for no effect and ±100 for the full control effect; nearly all actives have a fitted effect of over 55% in size
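qHTS (up to 57 uM final) was run with 24 h compound exposure of reporter cells at 37 °C. Each well was multiplexed: SteadyGlo luminescence measured ATXN2-luciferase expression after a fluorogenic Gly-Phe-AFC viability readout (25 uM final).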
USP1 inh: Inhibitors of USP1/UAF1: Primary Screen; AID 743255, 2014; Potency, µM (top dose mostly 57.1 µM), for the others: at the highest dose activity change, negative = inhibition, usual class: inhibitors; recombinant USP1/UAF1, Ub-Rhodamine cleavage fluorescence; 0.23% of 390,000 active; note: potency is the fitted concentration of half-maximal effect; % is set by controls: 0 for no effect and ±100 for the full control effect; nearly all actives have a fitted effect of over 60% in size
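USP1/UAF1 complex (1 nM) preincubated 15 min at room temperature with compound, then Ub-Rho substrate (150 nM final) added. Kinetic fluorescence at 480/540 nm over 6 reads at 60 s intervals; 50 mM HEPES pH 7.8, 0.5 mM EDTA, 0.1 mg/ml BSA, 1 mM TCEP, 0.01% Tween-20.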
USP2a inh: qHTS Assay for Inhibitors of Ubiquitin-specific Protease USP2a Using CHOP2 as the Reporter; USP2 core, Ub-CHOP2 coupled fluorogenic reporter, 485/531; Potency, µM (highest dose often 38.3 µM), for the others: at the top dose activity change, negative = inhibition, actives largely listed as inhibitors; Ubiquitin carboxyl-terminal hydrolase 2 (Homo sapiens), O75604; 0.01% of 330,000 active;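 note: potency is the fitted concentration of half-maximal effect; plate controls were DMSO wells for no effect and full inhibition by NEM control for full effect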
Target sequence (O75604 whole entry, looked up): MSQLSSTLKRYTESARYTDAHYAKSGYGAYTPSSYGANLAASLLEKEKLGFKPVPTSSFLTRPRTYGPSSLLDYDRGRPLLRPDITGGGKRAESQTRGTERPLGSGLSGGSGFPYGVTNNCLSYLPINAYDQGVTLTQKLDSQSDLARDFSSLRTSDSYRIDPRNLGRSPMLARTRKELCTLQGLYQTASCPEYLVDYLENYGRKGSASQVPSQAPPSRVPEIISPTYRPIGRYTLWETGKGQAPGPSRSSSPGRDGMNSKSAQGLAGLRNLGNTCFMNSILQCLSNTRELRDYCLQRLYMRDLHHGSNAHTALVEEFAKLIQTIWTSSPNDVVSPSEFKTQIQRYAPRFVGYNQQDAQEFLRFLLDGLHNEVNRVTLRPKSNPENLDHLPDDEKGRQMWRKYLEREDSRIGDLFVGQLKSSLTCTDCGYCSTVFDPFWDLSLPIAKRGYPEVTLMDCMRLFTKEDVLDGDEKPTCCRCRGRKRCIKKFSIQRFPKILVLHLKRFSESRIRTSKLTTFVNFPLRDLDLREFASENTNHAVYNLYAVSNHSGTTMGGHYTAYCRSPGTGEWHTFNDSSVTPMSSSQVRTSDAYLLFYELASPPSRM
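Cell-free coupled assay: 10nM USP2 core preincubated 30min RT with compound in Tris-HCl pH 8.0/CaCl2/CHAPS buffer, then 25nM Ub-CHOP2 and 25nM reporter substrate; fluorescence (Ex 485/Em 531) read after 60min RT, normalized to NEM inhibition, concentration-response curves fitted.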
IL-1B inflam inh: qHTS for Inhibitors of Inflammasome Signaling: IL-1-beta AlphaLISA Primary Screen; THP-1 LPS/ATP IL-1B secretion, AlphaLISA, 16 h; hits give low values; activity change, % at 57.5 µM; 4.7% of 360,000 active; in the data active = activity change below about -50%; inconclusive = mostly about -30% to -49%; note: % is set by controls: 0 for no effect and ±100 for the full control effect
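THP-1 cells pretreated 1 hr with compounds (up to 57.5 uM final), then stimulated with LPS (250 ng/mL final) plus ATP (1.25 mM final); secreted IL-1B measured by AlphaLISA after 16 hr, decreased signal indicating inhibition.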
ATXN viability: Viability Counterscreen for Primary qHTS for Inhibitors of ATXN expression; S2 cells (HEK-293 line with an ATXN2-luciferase reporter) viability, CellTiter-Fluor protease fluorescence, 24 h; Potency, µM (top dose mostly 56.7 µM), usual class: cytotoxic; 0.49% of 400,000 active; AID 651635, 2014; note: potency is the fitted concentration of half-maximal effect; nearly all actives have a fitted effect of over 40% in size
An asterisk follows results filed as active. Compounds with a hit are over-represented: about 4.8% of the library has one in this group of screens. Unless noted, calls come from the whole dose curve; as a rule, active = well fitted curve in the direction sought with a large enough effect; inconclusive = small, poorly fitted or top-dose-only effect, or another doubt; inactive = no such curve, though single readings can be large; an effect the other way counts as inactive or inconclusive.

`Clc1ccccc1Nc1nc(NCC2CC2)nc2ccsc12` gave ATXN2 expr inh -16%, IL-1B inflam inh 10 and ATXN viability inactive.
For CCN1CCN(c2ncnc3c2cnn3-c2cc(Cl)ccc2C)CC1 the results were ATXN2 expr inh -20%, USP1 inh inconclusive and ATXN viability inconclusive.
Screening COc1ccc(C2C3=C(Nc4ncnn42)c2ccccc2CCC3)cc1 (centres undefined) returned ATXN2 expr inh -1%, USP1 inh -2%, USP2a inh -1%, IL-1B inflam inh -1 and ATXN viability inactive.
Screening CC(C)Oc1cccc(C(=O)Nc2ccc(CN3CCOCC3)cc2)c1 returned ATXN2 expr inh 3%, USP1 inh -7%, USP2a inh 2%, IL-1B inflam inh 6 and ATXN viability inactive.
Screening OC[C@H]1O[C@@H](c2nc(-c3ccc(CN4CCOCC4)cc3)no2)[C@H](O)[C@@H](O)[C@H]1O returned ATXN2 expr inh -3%, IL-1B inflam inh 23 and ATXN viability inactive.
C=CCNc1nc(Cl)nc(NCc2ccco2)n1 was read as ATXN2 expr inh -7%, USP1 inh -13%, USP2a inh 1%, IL-1B inflam inh 6 and ATXN viability inactive.
For O=S(=O)(c1ccc(N2CCN(Cc3ccccc3)CC2)nc1)N1CCCC1 the results were ATXN2 expr inh -22%, USP1 inh -16%, USP2a inh -4%, IL-1B inflam inh 4 and ATXN viability inactive.
Screening CCc1c(C)sc(NC(=O)CN2CCN(C(=O)c3ccco3)CC2)c1C(=O)OC returned ATXN2 expr inh -31%, USP1 inh -28%, USP2a inh 4%, IL-1B inflam inh -79* and ATXN viability inactive.
For O=C(Nc1ccc2c(c1)CCCN2C(=O)c1cccs1)c1cccc(F)c1 the results were ATXN2 expr inh inconclusive, USP1 inh -12%, USP2a inh -2% and ATXN viability inconclusive.
CCc1ccc(OC(C)C(=O)N2CCC(c3nc4ccccc4s3)CC2)cc1 (centres undefined) was read as ATXN2 expr inh 0%, USP1 inh -22% and ATXN viability inconclusive.
Screening CCc1ccc2nc(N(CCN(C)C)C(=O)c3ccc4ncsc4c3)sc2c1 returned ATXN2 expr inh 32%, USP1 inh -18%, USP2a inh 0%, IL-1B inflam inh -76* and ATXN viability inconclusive.
`Cc1cnc(C)c(-c2ccc(F)c3c2OC(CNC(=O)Cc2c(F)cccc2F)C3)n1` (centres undefined) gave ATXN viability inactive.
`Cc1cccc(OC(=O)NCCOC(=O)N(O)c2ccc(Cl)cc2)c1` gave ATXN2 expr inh -7%, USP1 inh 1%, USP2a inh -1%, IL-1B inflam inh -79* and ATXN viability inactive.
COc1ccc(C2c3c4c(n(C)c3CCN2C)CCN(C)C4c2ccc(OC)cc2)cc1 (centres undefined) was read as ATXN2 expr inh -21%, USP1 inh -12%, USP2a inh 0%, IL-1B inflam inh -55* and ATXN viability inactive.
`COc1ccc(NC(=O)CSc2n[nH]c(C(C)C)n2)c([N+](=O)[O-])c1` gave ATXN2 expr inh -21%, USP1 inh 2%, USP2a inh 4% and IL-1B inflam inh -67*.
`CS(=O)(=O)NC1c2cccc3cccc(c23)C1Sc1nncn1/N=C/c1ccco1` (centres undefined) gave ATXN2 expr inh -1%, USP1 inh -4%, USP2a inh -2%, IL-1B inflam inh -60* and ATXN viability inactive.
For COc1ccc(C)cc1S(=O)(=O)N1CCN(C(=O)c2ncoc2-c2ccc(F)cc2)CC1 the results were ATXN2 expr inh -5%, USP1 inh inconclusive, USP2a inh 2%, IL-1B inflam inh 21 and ATXN viability inactive.
Cc1ccc(S(=O)(=O)N2C[C@H]3C(=O)C[C@@H](c4ccc(Cl)cc4)N(S(=O)(=O)c4ccccc4C)[C@H]3C[C@H]2c2ccccc2)cc1 was read as ATXN2 expr inh -5%, USP1 inh -20%, IL-1B inflam inh 16 and ATXN viability inactive.
`COc1ccc(S(=O)(=O)N(CCc2ccccc2)CC(=O)Nc2ccc(C)c(C)c2)cc1OC` gave ATXN2 expr inh inconclusive, USP1 inh -17% and ATXN viability inactive.
`O=C(Nc1cccnc1)c1ccc(COc2ccccc2Br)cc1` gave USP1 inh -25%, USP2a inh -7%, IL-1B inflam inh -67* and ATXN viability inconclusive.
Screening COC1CCC(C(=O)c2ccc3nc4c(cc3c2)CCCO4)CC1 (centres undefined) returned ATXN2 expr inh 31µM*.
O=C1C(O)=CC(=C(c2ccccc2)c2ccccc2)c2ccccc21 was read as ATXN2 expr inh 0%, USP1 inh inconclusive, IL-1B inflam inh -92* and ATXN viability inconclusive.
Screening COc1ccc(Br)cc1CN1CCN(Cc2c[nH]c3ccccc23)CC1 returned ATXN2 expr inh inconclusive, USP1 inh -18%, USP2a inh -12%, IL-1B inflam inh -74* and ATXN viability inactive.
Screening Clc1ccccc1Nc1nnc(-c2ccncc2)s1 returned ATXN2 expr inh inconclusive, USP1 inh -8%, USP2a inh -1%, IL-1B inflam inh -76* and ATXN viability inactive.
`Cc1ccc(OCc2cc(C(=O)NCC(C)(C)N3CCOCC3)no2)cc1C` gave ATXN2 expr inh 29%, USP1 inh -18%, USP2a inh 0%, IL-1B inflam inh -70* and ATXN viability inactive.
`COc1ccc(CN2CCN(C(=O)c3cccc4ccccc34)CC2)cc1Br` gave ATXN2 expr inh -31%, USP1 inh -21%, USP2a inh 1%, IL-1B inflam inh -65* and ATXN viability inactive.
Screening CCOC(=O)N1CCN(S(=O)(=O)c2ccc(OCC)c3ccccc23)CC1 returned ATXN2 expr inh -8%, USP1 inh -12%, USP2a inh -14%, IL-1B inflam inh -80* and ATXN viability inactive.
For CC(C)NC(=S)NC(=O)/C=C/c1ccc(F)cc1 the results were ATXN2 expr inh 16%, USP1 inh -16%, USP2a inh 1%, IL-1B inflam inh -53* and ATXN viability inactive.
